The source of these data is PubChem BioAssay (NCATS).

Records with an inconclusive call do not appear. Where a call stands in place of a potency, no number is given. A number with no mark means an inactive call. Calls of active or inactive are those of the source. Calls follow the shape of the dose curve; as a rule, active = well fitted inhibition curve with a large enough effect; inconclusive = small, poorly fitted or top-dose-only effect; inactive = no such curve, though single readings can be large or run the other way.

The target in the assay is Protein phosphatase 1D (Homo sapiens) (UniProt O15297). The assay can be described thus: RapidFire Mass Spectrometry qHTS Assay for Modulators of WT P53-Induced Phosphatase 1 (WIP1) (AID 1347424). Conditions: WIP1 dephosphorylation of phosphopeptide, RapidFire MS; series mostly up to 63 µM. The text has this: Assay Provider (PI): Nathan Coussens Ph. D.
Chain of Protein phosphatase 1D (Homo sapiens) (O15297 whole entry, looked up): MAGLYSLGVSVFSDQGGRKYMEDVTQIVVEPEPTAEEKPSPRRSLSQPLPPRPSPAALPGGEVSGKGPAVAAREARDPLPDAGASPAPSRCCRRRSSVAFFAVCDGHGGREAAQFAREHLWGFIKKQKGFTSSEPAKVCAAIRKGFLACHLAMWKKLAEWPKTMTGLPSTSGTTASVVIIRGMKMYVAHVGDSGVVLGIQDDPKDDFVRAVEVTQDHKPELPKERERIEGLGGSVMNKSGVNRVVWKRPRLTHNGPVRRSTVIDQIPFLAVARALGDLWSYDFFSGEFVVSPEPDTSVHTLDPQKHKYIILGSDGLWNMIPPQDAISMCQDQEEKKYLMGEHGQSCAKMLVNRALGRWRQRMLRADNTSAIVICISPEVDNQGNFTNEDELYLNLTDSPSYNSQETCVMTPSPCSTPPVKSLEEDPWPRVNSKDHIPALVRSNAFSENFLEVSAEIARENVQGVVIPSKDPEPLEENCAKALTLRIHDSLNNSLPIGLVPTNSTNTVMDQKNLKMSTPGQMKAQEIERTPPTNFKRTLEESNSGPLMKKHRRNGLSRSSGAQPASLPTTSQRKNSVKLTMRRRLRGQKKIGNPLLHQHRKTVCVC
National Center for Advancing Translational Sciences (NCATS), Rockville, MD
National Institute of Health (NIH), Bethesda, Maryland
WT P53-Induced Phosphatase 1 (WIP1) is a member of the magnesium-dependent serine/threonine protein phosphatase (PPM) family and is induced by P53 in response to DNA damage. In several human cancers, the WIP1 protein is overexpressed, which is generally associated with a worse prognosis. Although WIP1 is an attractive therapeutic target, no potent, selective, and bioactive small-molecule modulator with favorable pharmacokinetics has been reported. Phosphatase enzymes are among the most challenging targets for small molecules because of the difficulty of achieving both modulator selectivity and bioavailability. Another major obstacle has been the availability of robust and physiologically relevant phosphatase assays that are suitable for high-throughput screening.
Here, we describe two orthogonal biochemical WIP1 activity assays that utilize phosphopeptides from native WIP1 substrates. We optimized a RapidFire MS assay to quantify the enzymatically dephosphorylated peptide reaction product in a 384-well format. Additionally, a redshifted Rhodamine-PBP fluorescence assay was optimized in a 1,536-well format to enable real-time WIP1 activity measurements through the detection of the orthogonal reaction product, Pi. We validated these two optimized assays by quantitative high-throughput screening against the National Center for Advancing Translational Sciences (NCATS) Pharmaceutical Collection and used secondary assays to confirm and evaluate inhibitors identified in the primary screen.
SEQUENCE No. (e.g., 1, 2, 3, etc.); […] (e.g., Cells, Incubation, Reagent, etc.); VALUE; DESCRIPTION
1; Reagent; 50 uL; dispensed assay buffer: 0.1% formic acid in water (10 uL : 40 uL) solution in column 1
3; Library Compounds; 63 nL; library compounds in DMSO, columns 3-24
4; Control Compounds; 63 nL; DMSO in wells I-P, columns 1-2, GSK830371 (10 uM, final) in wells A-H, column 2
5; Time; 1 hr; incubation
6; Substrate; 2 uL; VEPPL-pS-QETFS (10 uM) in assay buffer, column 2-24
7; Time; 5 min; incubation
8; Reagent; 2 uL; 0.5% formic acid in water, columns 2-24
9; Reagent; 38 uL; VEPPL-S-QETF*S in 0.1% formic acid, columns 2-24
10; Detection; mass spec; RapidFire mass spectrometry
NOTES (numbers refer to sequence above)
1, 2, 6; dispensed reagent in White Nunc 384-well PP microplates (264573); assay buffer: 50 mM Tris-HCl pH 7.5, 30 mM MgCl2, 1 mM TCEP, 0.1 mM EGTA, 75 ug/mL BSA.
2, 6, 8, 9; Dispensed with BioRaptr (Beckman Coulter)
2, 6, 9; Final concentrations: 10 nM WIP1; 2 uM VEPPL-pS-QETFS; 1 uM VEFFL-S-QETF*S
3 & 4; Kalypsys Pintool transfer (Wako USA), Tip wash sequence: water, DMSO, methanol, 20 sec vacuum dry.
5 & 7; incubation at room temperature
10; RapidFire mass spectrometry read using the Agilent RapidFire 360 (Clausse, 2019)
Clausse V, et al. Physiologically relevant orthogonal assay for the discovery of small-molecule modulators of WIP1 […] in high-throughput screens. J Biol Chem. 2019, 294(46): 17654-17668. doi:10.1074/jbc.RA119.010201
(qHTS replaces the single test concentration by a dilution series.)
Consider `NS(=O)(=O)c1cc2c(cc1Cl)CN(C1CCCCC1)C2=O`, for which the Potency result is “inactive”.

On to `CCS(=O)(=O)c1ccc(OC)c(C(=O)OC)c1`, for which the Potency result was “inactive”.

Regarding `CCN(CC)CC(=O)OCC(=O)[C@@]1(O)CC[C@H]2[C@@H]3CCC4=CC(=O)CC[C@]4(C)[C@H]3[C@@H](O)C[C@@]21C`, the Potency result was “inactive”.

Turning to `O=C(COCCOCCOCC(=O)Nc1c(I)cc(I)c(C(=O)O)c1I)Nc1c(I)cc(I)c(C(=O)O)c1I`, the Potency result was “inactive”.

As to `O=C(CCOCCOCCOCCOCCC(=O)Nc1c(I)cc(I)c(C(=O)O)c1I)Nc1c(I)cc(I)c(C(=O)O)c1I`, the Potency entry was “inactive”. Still for that read-out and setting: the result for `CN1C(CSCC(F)(F)F)Nc2cc(Cl)c(S(N)(=O)=O)cc2S1(=O)=O` (stereo not given) reads “inactive”. On the same count and under the same terms, as for `CC(COc1ccccc1)NN` (stereo not given), the entry is “inactive”.

For `O=C(O)[C@@H](O)[C@H](O)[C@H](O)[C@@H](O)C(=O)O`, the Potency result is “inactive”. Same read-out and setting: as for `CCC(C(=O)OCCN1CCOC(c2ccccc2)C1C)c1ccccc1` (stereo not given), the entry is “inactive”; as for `COC(=O)/C=C(/C)N`, “inactive”; as for `O=P(O)(O)OCC(O)CO` (stereo not given), “inactive”.

As for `CCCCC/C=C\C/C=C\CCCCCCCC(=O)NC(C)c1ccccc1` (stereo not given), the Potency result is “inactive”. Turning to `CCC(CN)=C(c1ccccc1)c1ccccc1`, the Potency entry is “inactive”. As for `N#CC1(c2ccc(F)cc2)CCC(=O)CC1`, the Potency result is “inactive”.

For the compound `NCC[C@H](O)C(=O)N[C@@H]1C[C@H](N)[C@@H](O[C@H]2O[C@H](CN)[C@@H](O)[C@H](O)[C@@H]2O)[C@H](O)[C@@H]1O[C@H]1O[C@H](CO)[C@@H](O)[C@H](N)[C@@H]1O`, the activity change, negative = inhibition is 3.64% [at 0.505 µM]. On to `C#Cc1ccc(-c2ccccc2F)cc1`, for which the Potency entry is “inactive”.

For the compound `O=C(O)C(=O)Nc1cccc(-c2nn[nH]n2)c1`, the Potency entry was “inactive”. On the same count and under the same terms, as for `O=C(O)CCCC[P+](c1ccccc1)(c1ccccc1)c1ccccc1`, the entry is “inactive”. Consider `[O-][n+]1cccc(/C(Cl)=N/OC[C@@H](O)CN2CCCCC2)c1`, for which the Potency result was “inactive”. For `CN(CC1(C)CCCO1)S(=O)(=O)c1ccc(Cl)c(S(N)(=O)=O)c1` (stereo not given), the Potency entry was “inactive”. On to `CCCCCC(=O)O[C@]1(C(C)=O)CC[C@H]2[C@@H]3CCC4=CC(=O)CC[C@]4(C)[C@H]3CC[C@@]21C`, for which the Potency result is “inactive”. The same measure, in the same setting: the result for `COc1cc(S(N)(=O)=O)cc(C(=O)O)c1OC` reads “inactive”; that for `CC1(C)O[C@@H]2C[C@H]3[C@@H]4CCC5=CC(=O)C=C[C@]5(C)[C@@]4(F)[C@@H](O)C[C@]3(C)[C@]2(C(=O)CO)O1`, “inactive”. On the same count and under the same terms, as for `CCCCC(CC)CNC(=O)CC(C)OC(=O)CCC(=O)O` (stereo not given), the entry is “inactive”; as for `CCOc1ccc(NS(=O)(=O)c2ccc(N)cc2)nn1`, “inactive”. Same read-out and setting: the result for `Oc1ccc(CCNCCCCCCNCCc2ccccc2)cc1O` reads “inactive”; that for `C=CCNc1nc(NCC=C)nc(N2CCN(C(c3ccc(F)cc3)c3ccc(F)cc3)CC2)n1`, “inactive”. Consider `Oc1ccccc1`, for which the Potency entry was “inactive”. Still for that read-out and setting: the result for `OC1(c2ccc(Cl)c(C(F)(F)F)c2)CCN(CCCC(c2ccc(F)cc2)c2ccc(F)cc2)CC1` reads “inactive”; that for `CN1CC(=O)N2[C@H](c3ccc4c(c3)OCO4)c3[nH]c4ccccc4c3C[C@@H]2C1=O`, “inactive”.

In the case of `COc1cc(C(=O)OC(COCCC(C)C)CN2CCOCC2)cc(OC)c1OC` (stereo not given), the Potency entry is “inactive”. On to `C[C@H]1C[C@H](O)c2ccsc2S1(=O)=O`, for which the Potency result was “inactive”. Regarding `C[C@H](N)C(=O)N[C@@H](C)C(=O)NC1[C@H]2CN(c3nc4c(cc3F)c(=O)c(C(=O)O)cn4-c3ccc(F)cc3F)C[C@@H]12` (stereo not given in full), the Potency entry was “inactive”. Still for that read-out and setting: the result for `CCN(CC)CCN` reads “inactive”; that for `COc1ccc(CCC(C)=O)cc1`, “inactive”; that for `CC(=O)N[C@@H](CCC(N)=O)C(=O)O`, “inactive”. Same read-out and setting: as for `Cc1cccc(C)c1NC(=O)c1ccc(N)cc1`, the entry is “inactive”; as for `CO/N=C(/C(=O)N[C@@H]1C(=O)N2C(C(=O)O)=C(Cn3nnc(C)n3)CS[C@H]12)c1csc(N)n1`, “inactive”. As to `CN(C)CCCOC1(Cc2ccccc2)CCCCCC1`, the Potency entry is “inactive”. The same measure, in the same setting: as for `C[N+]1(CC2COC(c3ccccc3)(c3ccccc3)O2)CCCCC1` (stereo not given), the entry is “inactive”.
